Laboratory results as given in the supplement of paper PMC8387472.

What was measured:
Experiment in all cases: fraction of 1-bp insertions among edited reads; higher = more 1-bp insertion outcomes
Conditions in all cases: mESC; 2uM; 72 h treatment, harvest day 5
[1] = compound: CNc1ccc([N+](=O)[O-])c(Nc2ccc3[nH]ncc3c2)n1
Rifapentine = compound: CO[C@H]1/C=C/O[C@@]2(C)Oc3c(C)c(O)c4c(O)c(c(/C=N/N5CCN(C6CCCC6)CC5)c(O)c4c3C2=O)NC(=O)/C(C)=C\C=C\[C@H](C)[C@H](O)[C@@H](C)[C@@H](O)[C@@H](C)[C@H](OC(C)=O)[C@@H]1C [Rifapentine]
[2] = compound: COc1ccccc1-c1cc(Nc2cccc(CS(N)(=O)=O)c2)ncn1
[3] = compound: Cc1cc(C)nc(SCC(=O)Nc2ncc(Cc3cccc4ccccc34)s2)n1
[4] = compound: Cc1ccc(C(=O)NCCCCCC(=O)Nc2ccccc2N)cc1
Tucidinostat (Chidamide) = compound: Nc1cc(F)ccc1NC(=O)c1ccc(CNC(=O)/C=C/c2cccnc2)cc1 [Tucidinostat (Chidamide)]
[5] = compound: Nc1ncnc2c1c(-c1cnc3[nH]ccc3c1)nn2C1CCCC1
Kenpaullone = compound: O=C1Cc2c([nH]c3ccc(Br)cc23)-c2ccccc2N1 [Kenpaullone]
Genistein = compound: O=c1c(-c2ccc(O)cc2)coc2cc(O)cc(O)c12 [Genistein]
[6] = compound: O=c1cc(N2CCOCC2)oc2c(-c3ccc4c(c3)OCCO4)csc12
Mercaptopurine (6-MP) = compound: S=c1[nH]cnc2nc[nH]c12 [Mercaptopurine (6-MP)]
[7] = compound: S=c1nc[nH]c2nc[nH]c12 [6-Mercaptopurine (6-MP) Monohydrate]
[8] = compound: CCn1c(=O)c(-c2ccc(Cl)cc2Cl)cc2cnc(Nc3ccc(N4CCNCC4)c(F)c3)nc21
[9] = compound: C[C@@H]1CN(CC(=O)Nc2ccc3c(c2)Cc2cccc(-c4cc(=O)cc(N5CCOCC5)o4)c2S3)C[C@H](C)O1
[10] = compound: Cc1cccc(CC(=O)N2CCc3c2ccc(-c2cn(C)c4ncnc(N)c24)c3F)n1
[11] = compound: NC(=O)c1ccc2nc(-c3ccc(Oc4ccc(Cl)cc4)cc3)[nH]c2c1 [Chk 2 inhibitor II (BML-277)]
Pemetrexed = compound: Nc1nc2[nH]cc(CCc3ccc(C(=O)N[C@@H](CCC(=O)O)C(=O)O)cc3)c2c(=O)[nH]1 [Pemetrexed]
[12] = compound: O=C(c1cccc(Cl)c1F)N1CCN(Cc2cccc(Nc3nccs3)n2)CC1

Row | Target | fraction of 1-bp insertions among edited reads [1] | fraction of 1-bp insertions among edited reads (Rifapentine) | fraction of 1-bp insertions among edited reads [2] | fraction of 1-bp insertions among edited reads [3] | fraction of 1-bp insertions among edited reads [4] | fraction of 1-bp insertions among edited reads (Tucidinostat (Chidamide)) | fraction of 1-bp insertions among edited reads [5] | fraction of 1-bp insertions among edited reads (Kenpaullone) | fraction of 1-bp insertions among edited reads (Genistein) | fraction of 1-bp insertions among edited reads [6] | fraction of 1-bp insertions among edited reads (Mercaptopurine (6-MP)) | fraction of 1-bp insertions among edited reads [7] | fraction of 1-bp insertions among edited reads [8] | fraction of 1-bp insertions among edited reads [9] | fraction of 1-bp insertions among edited reads [10] | fraction of 1-bp insertions among edited reads [11] | fraction of 1-bp insertions among edited reads (Pemetrexed) | fraction of 1-bp insertions among edited reads [12]
1 | 27.0 CCAGAATTAGAACATATCATCTGGACCCTTTTCCATCTGGACCCTTTTCCAGCACACCCTG | 0.13 | 0.109 | 0.108 | 0.124 | 0.149 | 0.137 | 0.169 | 0.146 | 0.183 | 0.158 | 0.141 | 0.187 | – | – | – | – | – | –
2 | 39.0 (DMSO control at this site: 1-bp insertion 0.328, MH deletion 0.371, edited 0.204) CTGCACAGTCACTTAGGATAGGAGAAGATGATGTATAGGGTTTAGTGGGAGATGTTGCAAG | 0.466 | 0.39 | 0.442 | 0.396 | 0.384 | 0.487 | – | 0.572 | 0.372 | 0.355 | 0.407 | 0.417 | 0.383 | 0.804 | 0.463 | 0.404 | 0.395 | 0.45
3 | 43.0 (DMSO control at this site: 1-bp insertion 0.134, MH deletion 0.714, edited 0.104) AGTTTAACTTACTCCGGCCAAAAAAGAACTGCACCTCTGGAGCGGGTTAGTGGTGGTGGTA | 0.0932 | 0.0993 | 0.101 | 0.0918 | 0.0831 | 0.0828 | 0.0907 | 0.058 | 0.0866 | 0.0822 | 0.0946 | 0.122 | 0.0588 | 0.118 | 0.0629 | 0.1 | 0.101 | 0.0417
4 | 29.0 (DMSO control at this site: 1-bp insertion 0.084, MH deletion 0.745, edited 0.133) TTGATGAACTTCCTCTTCTTCTCATGTCTCCGGTCTCCGGTAGGCCACGTGCATGGCCACT | 0.0921 | 0.0712 | 0.106 | 0.0918 | 0.0975 | 0.122 | 0.112 | 0.11 | 0.072 | 0.0694 | 0.105 | 0.115 | 0.0597 | 0.339 | 0.111 | 0.0639 | 0.0781 | 0.119
5 | 34.0 (DMSO control at this site: 1-bp insertion 0.184, MH deletion 0.385, edited 0.103) ATTATAGGACCCTGAGGGAGCAGAGATGTGGGAATGGGGGCCGAGCCAATTGTGATGTAAG | 0.199 | 0.159 | 0.169 | 0.165 | 0.208 | 0.184 | 0.233 | 0.154 | 0.11 | 0.176 | 0.213 | 0.2 | 0.153 | 0.361 | 0.197 | 0.148 | 0.121 | 0.211
6 | 16.0 (DMSO control at this site: 1-bp insertion 0.172, MH deletion 0.29, edited 0.05) CGGACTGCACACATGGGTAGGATCGTGCACGCGAGGTAGGATCGTGCACGCGAAGTTATTC | 0.225 | 0.14 | 0.213 | 0.169 | 0.149 | 0.172 | 0.218 | 0.198 | 0.144 | 0.19 | 0.165 | 0.166 | 0.169 | 0.32 | 0.208 | 0.191 | 0.149 | 0.178
7 | 5.0 (DMSO control at this site: 1-bp insertion 0.214, MH deletion 0.567, edited 0.105) CGCTGACCCGAGACCTACGCGAACCGAAATCGGCGACCGGTGCGCAAGCAGGGCTGGCGTC | 0.261 | 0.208 | 0.267 | 0.232 | 0.217 | 0.257 | 0.293 | 0.277 | 0.203 | 0.187 | 0.27 | 0.272 | 0.179 | 0.477 | 0.252 | 0.208 | 0.184 | 0.277
8 | 21.0 CGATTGAGAGTCAAACGGGCCAGAAAACTCCGGGAACGGGCCAGAAAACTCCGGGGCATGG | 0.026 | 0.0143 | 0.0287 | 0.0108 | 0.0393 | 0.0194 | 0.0122 | 0.0245 | 0.0192 | 0.0417 | 0.0152 | 0.0297 | – | 0.0355 | – | 0.0251 | 0.0119 | –
9 | 22.0 (DMSO control at this site: 1-bp insertion 0.573, MH deletion 0.229, edited 0.045) CTGATGGTTGAAGGATTTAGCCGGGGTCCTAGACGCCGGGGTCCTAGACGAAAGGGCCACG | 0.667 | 0.644 | 0.619 | 0.573 | 0.653 | 0.53 | – | 0.604 | 0.595 | 0.623 | 0.587 | 0.601 | 0.614 | 0.778 | 0.725 | 0.508 | 0.447 | 0.671
